# High-throughput results: PubChem, Broad Institute
# Tg IFNy HTS – inhibitors of Toxoplasma gondii growth with IFN-gamma. Toxoplasma gondii growth in IFN-gamma-treated host cells; stronger effect = lower value. activity change, negative = inhibition, % (concentration not given with the values). hit rate 3.8% among 69,000; in the data active means activity change below about -70%, passing the limit was not always enough;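 further: host cells are HeLa cells infected with Toxoplasma gondii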
# Starred values were filed as active, the others as inactive; i = inactive; ! = repeats disagree. The entries come from a sample that favours hits as a whole.
SMILES,Tg IFNy HTS
O=C(CN1CCC(c2ccccc2)CC1)Nc1cnn(Cc2cccc(F)c2)c1,-14
COc1ccccc1-c1ccc2c(c1)[C@H]1[C@H](CCN1C(=O)C1CCC1)[C@@H](CO)N2,-76*
COc1ccc(-c2nnc(-c3nc(NCCCc4ccccc4)c4ccccc4n3)o2)cc1,159
CC1=C(C(=O)Nc2cc(C)cc(C)c2)C2(CCN(C(C)C)CC2)OC1=O,48
COc1cccc(CC(=O)Nc2ccc(-c3nc(Cn4cccn4)c(C)o3)cc2)c1,-44
O=C(Sc1ccc(Cl)cc1)c1cnn(-c2ccc(Cl)cc2)c1C(F)(F)F,-95*
O=C(C[C@H]1OC[C@H]2CN(Cc3cccc(F)c3)CC[C@@H]21)N1CCCO1,-1
Cc1ccc(C(=O)CSc2ncn(-c3ccccc3)n2)cc1,12
Cc1ccc(NC(=O)CN2C(=O)CCc3cc(S(=O)(=O)N4CCCCC4)ccc32)c(C)c1,-4
Cc1ccc(C2c3[nH]c4ccccc4c3CCN2C(=O)c2ccccc2Cl)cc1 (stereo not given),-118*
CN(C)C(=O)Nc1cccc(-c2ccc(N(C)C)cc2)c1,32
CC(C)CN1C(=O)C2(NCCc3c2[nH]c2ccc(F)cc32)c2ccccc21 (stereo not given),256
Cc1ccc(NC(=O)NCC(c2cccnc2)c2cn(C)c3ccccc23)c(C)c1 (stereo not given),153
CCc1ccc2oc(=O)cc(CN3CCN(Cc4nc(-c5ccccc5Cl)oc4C)CC3)c2c1,9
O=C1N(CC2CC2)CCC12CCN(c1ncccn1)CC2,19
COCCc1noc(-c2ccc(-c3cccc(C(C)OC)c3)nc2)n1 (stereo not given),7
Cc1ccc(Nc2nc(-c3nnc(-c4ccccc4)o3)nc3ccccc23)cc1C,-22
CC(Cc1cnccn1)NC(=O)c1cn(C/C=C/c2ccccc2)nn1 (stereo not given),4
C=C[C@H]1CN2CC[C@H]1C[C@@H]2[C@@H](O)c1ccnc2ccc(OC)cc12,-88*!
c1cncc(CN(CCN2CCOCC2)Cc2cccn2C2CCCCC2)c1,-2
C[C@@H]1CN([C@@H](C)CO)C(=O)c2cccc(NS(=O)(=O)c3ccc(F)cc3)c2O[C@H]1CN(C)Cc1ccc(Cl)c(Cl)c1,-64
O=C(NC1CCCCCC1)c1nc(Nc2ccc(F)cc2)c2ccccc2n1,-20
CCCC(=O)Nc1ccc2c(c1)CCC(=O)N2CCC,59
O=C(NCCc1csc(-c2ccccc2)n1)[C@H]1CCCN1C(=O)Cc1ccc(F)cc1,4
O=c1ccc2cc(S(=O)(=O)N3CCN(Cc4ccc5c(c4)OCO5)CC3)ccc2[nH]1,-61
SMILES,Tg IFNy HTS
Cc1nc2ccccc2n1CC(O)Cn1c2ccccc2c2ccccc21 (stereo not given),-1
CC(=O)NCC(=O)N1CCc2ncnc(-c3ccsc3)c2CC1,73
Nc1nc2ccc(OC(F)(F)F)cc2s1,-94*!
COCCN1CCO[C@H]2CCN(C(=O)c3ccc(C)s3)C[C@H]21,12
COc1ccc(OC)c(CNC(=O)c2nc(Nc3cccc(C)c3)c3ccccc3n2)c1,-74*
CCc1nncn1-c1ccccc1OCC(=O)Nc1cccc2ccc(C)nc12,10
Clc1ccc(-c2nc(NC3CCN(Cc4ccccc4)CC3)c3ccccc3n2)cc1,-65
CN(C)CC(=O)NCCC1CCCCN1 (stereo not given),-5
CN(Cc1cccnc1)C1CCN(C(=O)c2cnccn2)C(C(=O)O)C1 (stereo not given),8
Cc1ccc2c(n1)N(C)CCN(C(=O)N1CCOCC1)C2,3
Fc1ccc(CNc2nc(-c3nnc(-c4ccccc4)o3)nc3ccccc23)cc1,23
COc1ccc(Cn2c(-c3ccncc3)n[nH]c2=O)cc1,-4
Cc1ccc(C(=O)N2CCc3c([nH]c4ccccc34)C2c2ccc(C)cc2)cc1 (stereo not given),i
CC(C)Cn1cncc1CNc1nc(CCN)nc2ccccc12,6
COC(=O)/C=c1\sc2nc(=O)c(C)nn2c1=O,-46
Cc1nc2ncnn2c(NCc2ccc3c(c2)OCO3)c1Cc1ccccc1,-95*
Cc1nc(-c2ccccn2)nc(SCC(=O)N2CCOCC2)c1Cl,-24
Cc1noc(C)c1NC(=O)Nc1ccc2c(c1)C(=O)N([C@H](C)CO)C[C@@H](C)[C@H](CN(C)S(=O)(=O)c1cccs1)OCCCC[C@@H](C)O2,90
Cc1c(C(=O)NCCCN2CCOCC2)cc(C(C)(C)C)n1-c1ccccc1,-18
COC(=O)c1c(NCc2ccc(OC)c(OC)c2)c2cccc(Cl)c2[nH]c1=O,-50
CCc1ccc(Nc2nc(C(=O)NC3CCCC3)nc3ccccc23)cc1,-63
CSc1sc(C(=O)Nc2cc(C(F)(F)F)cc(C(F)(F)F)c2)c2c1C=CCC2,-55
COc1ccc(-n2c(=O)c(C(=O)Nc3cc(F)cc(F)c3)c(O)c3cccnc32)cc1,21
CC(C(=O)NCCS(=O)(=O)N(C)C)n1cnc2ccccc21 (stereo not given),-24
N#Cc1cccc(N2CCOCC3(CCCN(Cc4ccncc4)C3)C2)n1 (stereo not given),11
SMILES,Tg IFNy HTS
COc1cccc(-c2nc3c(s2)CN(C(=O)Nc2ccc(OC)cc2OC)CC3)c1,35
COCCN1CCOCC12CCN(C(=O)c1cnccn1)CC2,-1
CCOc1cccc(C2c3[nH]c4ccccc4c3CCN2C(=O)CCc2ccccc2)c1 (stereo not given),i
O=C(Cn1c(=O)c(S(=O)(=O)c2ccccc2)cc2ccccc21)NC1CCCC1,14
CCOCC1CN(Cc2ccccn2)Cc2cn(C)nc21 (stereo not given),-5
CN(C)CCCOc1cccc(C(=O)O)c1,-15
CC(C)CN1C(=O)CCc2cc(NC(=O)c3ccc4c(c3)OCO4)ccc21,-77*
CN(Cc1cc(-c2ccncc2)no1)Cc1ccc(Cl)cc1F,-90*
C[C@@H]1CN([C@H](C)CO)C(=O)CCCn2nncc2CO[C@H]1CN(C)CC1CCCCC1,-99*
O=C(c1cc2cccnc2n(Cc2ccccc2)c1=O)N1CCCCC1,35
CN1CCCN(Cc2cnc3c(-c4ccccc4)cnn3c2)CC1,11
Clc1cccc(CSc2nc(NCCc3ccccc3)c3ccccc3n2)c1,-43
CCOCC1CN(Cc2ccc(C)s2)Cc2nn(CC3CC3)cc21 (stereo not given),-8
COCC(=O)N1CCC2(CC1)CC(OCC1CCOCC1)CO2 (stereo not given),6
c1ccc(CNc2nc(NCc3ccccc3)c3ccccc3n2)cc1,-108*
CN1CCc2c(CNc3ncccn3)n[nH]c2C1,-25
COc1cccc(CNC(=O)CCC2CCCN(C3C4CC5CC(C4)CC3C5)C2)c1 (stereo not given),-2
Cc1cccc(C(=O)Nc2c(C(=O)N3CCN(c4ccccn4)CC3)[nH]c3ccccc23)c1,4
COc1ccc(C(=O)Nc2ccc(-c3nc(-c4cc(C)ccc4C)co3)cc2)cc1OC,7
CCN1C(=O)CCc2cc(C(=O)N3CCOCC3)ccc21,12
Cc1ccc2c(c1)cc(S(=O)(=O)c1ccccc1)c(=O)n2CC(=O)NC(C)C,-3
COc1ccc(-c2cc(C(F)(F)F)n3nc(-c4cccs4)cc3n2)cc1,-51
COc1ccc(C2=NC3(CCN(C(C)=O)CC3)NC(c3ccccc3O)C2)cc1 (stereo not given),85
Cc1ccc(N2CCCC2=O)cc1S(=O)(=O)Nc1ccc(N2CCCC2=O)cc1,-91*
CC(=O)N1CCc2c([nH]c3ccccc23)C12C(=O)N(C)c1ccc(Br)cc12 (stereo not given),i
Cc1ccc(CN2CCOC3(CCCN(C(=O)C(C)C)C3)C2)o1 (stereo not given),-24
Cc1ccc(C2c3[nH]c4ccccc4c3CCN2C(=O)c2ccc(F)cc2)cc1 (stereo not given),i
CCC(=O)NCCc1csc(C2CCCN(C(=O)/C=C/c3cccc(Cl)c3)C2)n1 (stereo not given),-79*
